Results on 21 molecules are retold here after PubChem BioAssay (NCATS).

Experiment [1] deals with Rap guanine nucleotide exchange factor 3 (Homo sapiens) (UniProt O95398). The experiment is described as follows: Confirmatory qHTS for antagonist of cAMP-regulated guanine nucleotide exchange factor 3 (EPAC1) (AID 1645880). Also: nearly all actives have a fitted effect of over 55% in size. Also: potency is read from the fitted curve at half-maximal effect. The gist of the method: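 Nucleotide exchange uses 100 nM EPAC1, 250 nM RAP1B-BODIPY-GDP and 50 uM GDP, with compounds in a concentration-titration series. After 5 min at room temperature, fluorescence (480 nm ex/540 nm em) is read every 5 min for 30 min. Data are normalized to control ATA and DMSO.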
Rap guanine nucleotide exchange factor 3 (Homo sapiens), sequence (O95398 whole entry, looked up): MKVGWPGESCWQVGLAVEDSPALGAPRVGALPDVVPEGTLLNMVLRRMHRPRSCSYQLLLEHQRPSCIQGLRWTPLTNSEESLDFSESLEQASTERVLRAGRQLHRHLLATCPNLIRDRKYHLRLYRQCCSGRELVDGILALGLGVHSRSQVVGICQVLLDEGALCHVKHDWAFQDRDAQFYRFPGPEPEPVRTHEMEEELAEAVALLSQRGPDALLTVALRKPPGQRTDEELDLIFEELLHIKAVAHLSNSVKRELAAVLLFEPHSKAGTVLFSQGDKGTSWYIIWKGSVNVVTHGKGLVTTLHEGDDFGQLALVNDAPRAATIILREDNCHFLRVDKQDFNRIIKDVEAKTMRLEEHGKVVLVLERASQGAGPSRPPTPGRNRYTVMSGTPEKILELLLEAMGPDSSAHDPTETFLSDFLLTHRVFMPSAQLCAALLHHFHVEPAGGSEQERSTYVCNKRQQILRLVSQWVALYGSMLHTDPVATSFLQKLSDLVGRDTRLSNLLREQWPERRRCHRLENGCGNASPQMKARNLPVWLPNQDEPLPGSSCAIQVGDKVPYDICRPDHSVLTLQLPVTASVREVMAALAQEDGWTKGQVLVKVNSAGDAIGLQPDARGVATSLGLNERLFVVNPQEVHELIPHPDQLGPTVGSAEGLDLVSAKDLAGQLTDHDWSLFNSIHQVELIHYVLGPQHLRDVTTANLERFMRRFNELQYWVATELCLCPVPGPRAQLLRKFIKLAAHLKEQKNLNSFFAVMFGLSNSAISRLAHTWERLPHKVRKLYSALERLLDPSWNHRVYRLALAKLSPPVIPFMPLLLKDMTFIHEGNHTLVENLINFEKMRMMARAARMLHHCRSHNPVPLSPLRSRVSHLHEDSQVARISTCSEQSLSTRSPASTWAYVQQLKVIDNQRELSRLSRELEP
(In qHTS, concentration-response curves come from the screen itself.)

For experiment [2] the target is unchanged. The experiment is described as follows: Confirmatory qHTS for agonist of cAMP-regulated guanine nucleotide exchange factor 3 (EPAC1) (AID 1645881). Also: nearly all actives have a fitted effect of over 75% in size. Also: potency is read from the fitted curve at half-maximal effect.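 As to activation: EPAC1 catalysed release of BODIPY-GDP from Rap1B seen as fluorescence loss; 100% = effect of cAMP agonist control.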
In experiment [3] the target is Rap guanine nucleotide exchange factor 4 (Homo sapiens) (UniProt Q8WZA2). The experiment is described as follows: Confirmatory qHTS for agonist of cAMP-regulated guanine nucleotide exchange factor 4 (EPAC2) (AID 1645884).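 Also: nucleotide exchange releases bodipy-GDP from Rap1 and this lowers its fluorescence; nearly all actives have a fitted effect of over 65% in size.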 Also: potency is read from the fitted curve at half-maximal effect. As to activation: % is scaled to controls: 0 for no effect and ±100 for the full control effect.
Rap guanine nucleotide exchange factor 4 (Homo sapiens), sequence (Q8WZA2 whole entry, looked up): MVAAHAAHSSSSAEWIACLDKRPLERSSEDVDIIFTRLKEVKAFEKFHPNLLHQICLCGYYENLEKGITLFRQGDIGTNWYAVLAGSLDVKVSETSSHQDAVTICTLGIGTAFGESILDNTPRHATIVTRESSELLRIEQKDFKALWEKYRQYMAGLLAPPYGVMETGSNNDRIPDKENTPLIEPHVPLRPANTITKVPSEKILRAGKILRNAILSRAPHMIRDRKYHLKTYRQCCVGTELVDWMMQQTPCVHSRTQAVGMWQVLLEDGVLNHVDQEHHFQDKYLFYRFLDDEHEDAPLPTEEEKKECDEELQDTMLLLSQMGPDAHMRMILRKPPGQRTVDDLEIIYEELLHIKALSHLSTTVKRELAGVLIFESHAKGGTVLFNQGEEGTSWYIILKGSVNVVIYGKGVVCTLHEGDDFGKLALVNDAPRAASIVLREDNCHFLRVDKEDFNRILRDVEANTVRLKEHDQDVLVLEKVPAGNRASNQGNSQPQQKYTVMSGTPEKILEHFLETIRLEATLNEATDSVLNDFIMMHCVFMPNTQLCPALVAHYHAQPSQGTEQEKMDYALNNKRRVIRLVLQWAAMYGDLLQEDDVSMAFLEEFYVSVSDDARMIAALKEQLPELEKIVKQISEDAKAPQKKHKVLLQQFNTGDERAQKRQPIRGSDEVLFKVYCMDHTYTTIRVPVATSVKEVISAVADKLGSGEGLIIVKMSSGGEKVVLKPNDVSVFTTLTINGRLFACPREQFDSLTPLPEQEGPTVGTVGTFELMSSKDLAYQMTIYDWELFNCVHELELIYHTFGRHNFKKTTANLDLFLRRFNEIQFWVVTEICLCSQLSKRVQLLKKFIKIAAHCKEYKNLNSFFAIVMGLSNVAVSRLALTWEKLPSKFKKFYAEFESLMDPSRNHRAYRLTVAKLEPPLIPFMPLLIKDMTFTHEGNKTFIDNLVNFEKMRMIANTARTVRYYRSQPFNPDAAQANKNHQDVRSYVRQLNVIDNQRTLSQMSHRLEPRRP
The target is the same in experiment [4]. The experiment is described as follows: Confirmatory qHTS for antagonist of cAMP-regulated guanine nucleotide exchange factor 4 (EPAC2) (AID 1645885). Also: nearly all actives have a fitted effect of over 25% in size. Also: potency is read from the fitted curve at half-maximal effect. As to activity change, negative = inhibition: % is scaled to controls: 0 for no effect and ±100 for the full control effect.
The target in experiment [5] is Rap guanine nucleotide exchange factor 3 (Homo sapiens) (UniProt O95398). The experiment is described as follows: Counterscreen qHTS for antagonist of cAMP-regulated guanine nucleotide exchange factor 3 (EPAC1) (AID 1645888).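 Also: fluorescence loss as bound BODIPY-GDP is released from Rap1B; % of control where 0% means no effect.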 The gist of the method:
(§1)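 Rap1B-BODIPY-GDP 250 nM + GDP 50 uM; cpds 7-pt, final 9.74 nM–152 uM (activator mode) or from 7.32 nM upwards (inhibitor mode); RT; FI 480/540 nm at 5 and 30 min, then ± cAMP, reread.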
In general terms: A counterscreen serves to expose hits that act by an unwanted route or on another target.

Experiment [6] has the same target. The experiment is described as follows: Counterscreen qHTS for agonist of cAMP-regulated guanine nucleotide exchange factor 3 (EPAC1) (AID 1645889). Also: % of control where 0% means no effect; nearly all actives have a fitted effect of over 40% in size. Put shortly: as §1

SMILES strings stand for the structures. Results filed as inconclusive are left out. Unmarked numbers belong to inactive results. Calls of active or inactive are those of the source. Calls follow the shape of the dose curve; as a rule, active = well fitted curve in the direction sought with a large enough effect; inconclusive = small, poorly fitted or top-dose-only effect, or another doubt; inactive = no such curve, though single readings can be large; an effect the other way counts as inactive or inconclusive.

On to `COc1cccc2c(N/N=C/c3ccco3)cc(C)nc12`, for which the Potency entry in experiment [1], in experiment [2], in experiment [3], in experiment [4], in experiment [5] and in experiment [6] was “inactive” each time.
With `Cn1c(Cc2cccs2)nnc1SCc1nc2ccccc2[nH]1`, the Potency entry in experiment [1], in experiment [2] and in experiment [4] was “inactive” throughout. Besides, the activation in experiment [3] is 2.48% [at 17.1 µM, percent relative to cAMP agonist control]; in experiment [6], 30.7% [at 30.8 µM]. Further, the activity change, negative = inhibition in experiment [5] is -1.2% [at 30.8 µM].
Consider `Cc1cc(N=Nc2ccccc2C(=O)O)c(C)c(C)c1O`, for which the Potency in experiment [1] was 39.8 µM (active). The Potency result in experiment [2] and in experiment [4] was “inactive” in each case. For the same molecule, the activation in experiment [3] was -13.7% [at 17.1 µM, percent relative to cAMP agonist control]; in experiment [6], 4.71% [at 30.8 µM]. In addition, the activity change, negative = inhibition in experiment [5] is -28.9% [at 30.8 µM].
`Cc1ccc(-n2nc3c(=O)n(CCCC(=O)NCc4ccccc4F)nc(C)c3c2C)cc1`: the Potency entry in experiment [1], in experiment [2], in experiment [3], in experiment [4], in experiment [5] and in experiment [6] was “inactive” each time.
For `COC(=O)CSc1nc2c(c(=O)n(C)c(=O)n2C)n1CCCc1ccccc1`, the Potency entry in experiment [1], in experiment [2] and in experiment [4] was “inactive” throughout. The activation in experiment [3] was 4.31% [at 17.1 µM, percent relative to cAMP agonist control]; in experiment [6], 0.96% [at 30.8 µM]. In addition, the activity change, negative = inhibition in experiment [5] is -3.64% [at 30.8 µM].
For the molecule `O=C(O)C(c1ccccc1)N1C(=O)/C(=C\c2ccc(O)c(O)c2)SC1=S` (stereo unspecified), the Potency in experiment [1] was 6.75 µM (active); in experiment [4], 21.3 µM (active). Besides, the Potency result in experiment [2], in experiment [3], in experiment [5] and in experiment [6] was “inactive” each time.
For `O=C(c1ccc(CSCc2ccccc2F)o1)N1CCN(c2ccc(N3CCOCC3)nn2)CC1`, the Potency entry in experiment [1], in experiment [2] and in experiment [4] was “inactive” each time. Besides, the activation in experiment [3] is 3.73% [at 17.1 µM, percent relative to cAMP agonist control]; in experiment [6] it was 14.5% [at 30.8 µM]. Also, the activity change, negative = inhibition in experiment [5] is -4.38% [at 30.8 µM].
Consider `COc1cn(CC(=O)Nc2cccc(C)c2C)c(CN2CCCCC2)cc1=O`, for which the Potency entry in experiment [1], in experiment [2], in experiment [3], in experiment [4], in experiment [5] and in experiment [6] was “inactive” throughout.
As for `Cn1c(=O)c2nc3ccc(NC(=O)C(F)(F)F)cc3nc2n(C)c1=O`, in experiment [1], the Potency was 84.9 µM (active). In addition, the Potency result in experiment [2], in experiment [3], in experiment [4], in experiment [5] and in experiment [6] was “inactive” each time.
As for `COC(=O)C1=C(C)N(Cc2ccco2)C(=O)/C1=C\c1ccc(N(C)C)cc1`, the Potency entry in experiment [1], in experiment [2], in experiment [3], in experiment [4], in experiment [5] and in experiment [6] was “inactive” in each case.
For the molecule `CCOc1ccc(NS(=O)(=O)c2cc3c(cc2C)N(C)CCO3)cc1`, the Potency result in experiment [1], in experiment [2] and in experiment [4] was “inactive” throughout. Besides, the activation is 7.18% [at 17.1 µM, percent relative to cAMP agonist control] in experiment [3] and 29.5% [at 30.8 µM] in experiment [6]. In addition, the activity change, negative = inhibition in experiment [5] was -12% [at 30.8 µM].
As for `NNC(=O)c1cccc(COCC(F)(F)C(F)F)c1`, the Potency entry in experiment [1], in experiment [2], in experiment [3], in experiment [4], in experiment [5] and in experiment [6] was “inactive” in each case.
In the case of `CCCCNC(=O)NC12CC3CC(CC(C3)C1)C2`, the Potency entry in experiment [1], in experiment [2], in experiment [3], in experiment [4], in experiment [5] and in experiment [6] was “inactive” throughout.
For `O=C(O)c1ccc(/C=N/N2CCN(Cc3cccc4ccccc34)CC2)cc1`, the Potency result in experiment [1], in experiment [2] and in experiment [4] was “inactive” in each case. Besides, the activation in experiment [3] was 4.54% [at 17.1 µM, percent relative to cAMP agonist control]; in experiment [6] it was 4.41% [at 30.8 µM]. Besides, the activity change, negative = inhibition in experiment [5] is -6.71% [at 30.8 µM].
Turning to `COc1ccc(OC)c(/C=c2\sc3nc(-c4cccs4)nn3c2=O)c1`, the Potency entry in experiment [1], in experiment [4], in experiment [5] and in experiment [6] was “inactive” throughout. Also, the Potency was 89.1 µM (active) in experiment [2] and 100 µM (active) in experiment [3].
With `CCCCn1c(N)c(N(CC(C)C)C(=O)C2CCN(S(=O)(=O)c3ccc(C)c(C)c3)CC2)c(=O)[nH]c1=O`, the Potency entry in experiment [1], in experiment [2], in experiment [3], in experiment [4], in experiment [5] and in experiment [6] was “inactive” throughout.
For the molecule `C=CCn1c(C)cc(C(=O)Cn2ncc(Cl)c(Cl)c2=O)c1C`, the Potency in experiment [1] was 37.9 µM (active). Besides, the Potency entry in experiment [2], in experiment [3], in experiment [4], in experiment [5] and in experiment [6] was “inactive” in each case.
In the case of `Cc1ccc(S(=O)(=O)N2CCN(C(=O)CC(C)n3nc(C)c(Cl)c3C)CC2)cc1` (stereo unspecified), the Potency entry in experiment [1], in experiment [2] and in experiment [4] was “inactive” each time. The activation in experiment [3] was 1.58% [at 17.1 µM, percent relative to cAMP agonist control]; in experiment [6] it was 6.22% [at 30.8 µM]. Further, the activity change, negative = inhibition in experiment [5] was 13.5% [at 30.8 µM].
`COc1cc(/C=N/NC(=O)c2ccc3c(c2)OCCO3)cc(Br)c1O`: the Potency in experiment [1] was 42.6 µM (active). Further, the Potency entry in experiment [2], in experiment [3], in experiment [4], in experiment [5] and in experiment [6] was “inactive” in each case.
As to `CCOc1ccccc1C(=O)N(Cc1cccs1)c1ccc(Cl)cc1`, the Potency result in experiment [1], in experiment [2], in experiment [3], in experiment [4], in experiment [5] and in experiment [6] was “inactive” throughout.
Consider `CCC(NS(=O)(=O)c1ccc2c(c1)NC(=O)C(C)C(=O)N2)c1cccs1` (stereo unspecified), for which the Potency entry in experiment [1], in experiment [2], in experiment [3], in experiment [4], in experiment [5] and in experiment [6] was “inactive” in each case.
